Measured values published in PubChem BioAssay (NCATS).
Values joined by “and” are separate entries in the source; they are usually repeats but may differ in a detail not shown here. Identical values can stand only once. Results filed as inconclusive are left out. Active and inactive are the calls of the source. Unless noted, the call rests on the fitted dose curve; in most records, active means well fitted curve in the direction sought with a large enough effect; inconclusive means small, poorly fitted or top-dose-only effect, or another doubt; inactive means no such curve, though single readings can be large; an effect the other way counts as inactive or inconclusive.

Legend:
[1] = target: Cytochrome P450 1A2 (Homo sapiens) (UniProt P05177); experiment: p450-cyp1a2 (AID 410; calls by dose curve; further: potency means the concentration at half of the fitted maximal effect;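 on activity change, negative = inhibition: -100% = full effect of reference inhibitor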)
Chain of Cytochrome P450 1A2 (Homo sapiens) (P05177 whole entry, looked up): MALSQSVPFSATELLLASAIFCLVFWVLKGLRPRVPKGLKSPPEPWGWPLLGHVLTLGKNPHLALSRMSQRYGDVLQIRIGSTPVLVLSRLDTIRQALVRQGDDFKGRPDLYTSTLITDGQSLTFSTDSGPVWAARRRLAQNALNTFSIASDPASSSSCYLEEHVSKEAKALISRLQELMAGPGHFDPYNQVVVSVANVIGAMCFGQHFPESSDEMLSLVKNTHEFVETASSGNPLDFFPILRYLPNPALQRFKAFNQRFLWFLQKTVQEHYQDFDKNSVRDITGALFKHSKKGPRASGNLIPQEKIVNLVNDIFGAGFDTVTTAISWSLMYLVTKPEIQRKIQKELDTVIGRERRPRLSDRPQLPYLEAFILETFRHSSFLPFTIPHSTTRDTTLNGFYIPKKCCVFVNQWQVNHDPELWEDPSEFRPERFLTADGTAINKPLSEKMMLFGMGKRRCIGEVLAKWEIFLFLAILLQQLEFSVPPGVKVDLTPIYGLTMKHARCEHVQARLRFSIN
Outline: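 20nM CYP1A2, 100uM Luciferin-ME (=Km), 100mM KPO4; cpd 10 min RT; +NADPH regen, 60 min RT; stop/detect 20 min; luminescence. Normalized to furafylline 57 uM = full inhibition.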

[2] = target: Glucocorticoid receptor (Homo sapiens) (UniProt P04150); experiment: GR-GFP Redistribution (AID 450;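 active means compounds whose dose series gives a full or clear partial fitted curve of increased nuclear translocation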; further: potency means the concentration at half of the fitted maximal effect); details: U2OS GR-GFP nuclear translocation, laser cytometry, 2 h
Chain of Glucocorticoid receptor (Homo sapiens) (P04150 whole entry, looked up, the tested form may be a part): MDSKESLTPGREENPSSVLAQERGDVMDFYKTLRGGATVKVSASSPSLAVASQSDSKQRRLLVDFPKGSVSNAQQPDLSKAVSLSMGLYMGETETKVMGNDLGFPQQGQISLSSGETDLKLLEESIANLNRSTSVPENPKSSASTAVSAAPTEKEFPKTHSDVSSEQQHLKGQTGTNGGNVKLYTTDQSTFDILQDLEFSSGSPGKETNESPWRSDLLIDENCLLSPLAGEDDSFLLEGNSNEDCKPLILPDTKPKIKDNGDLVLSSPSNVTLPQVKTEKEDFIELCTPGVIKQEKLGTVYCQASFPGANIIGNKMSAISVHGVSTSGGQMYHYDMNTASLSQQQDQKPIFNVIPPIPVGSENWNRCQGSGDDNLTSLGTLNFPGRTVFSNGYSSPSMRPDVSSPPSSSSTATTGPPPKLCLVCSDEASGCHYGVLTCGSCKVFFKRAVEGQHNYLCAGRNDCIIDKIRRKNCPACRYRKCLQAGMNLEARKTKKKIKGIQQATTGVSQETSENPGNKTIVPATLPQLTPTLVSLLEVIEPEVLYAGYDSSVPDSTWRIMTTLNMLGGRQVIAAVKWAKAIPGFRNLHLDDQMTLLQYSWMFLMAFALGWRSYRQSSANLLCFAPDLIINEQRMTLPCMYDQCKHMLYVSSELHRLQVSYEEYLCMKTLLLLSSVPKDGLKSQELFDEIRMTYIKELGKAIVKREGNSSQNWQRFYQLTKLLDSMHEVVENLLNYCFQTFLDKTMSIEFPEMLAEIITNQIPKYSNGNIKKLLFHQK

[3] = target: Glucocorticoid receptor (Homo sapiens) (UniProt P04150); experiment: GR-EFC Redistribution (AID 451; calls by dose curve; further: potency means the concentration at half of the fitted maximal effect); details: CHO-K1 GR-EFC translocation, beta-gal luminescence, 2 h
Outline: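 CHO-K1 cells expressing nuclear EA and GR-ED fragments of b-gal; compounds titrated up to 46 uM final, 2 h at 37 C. GR nuclear translocation read as complemented b-gal luminescence after 1 h RT detection.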

[4] = target: Mitogen-activated protein kinase 10 (Mus musculus) (UniProt Q61831); experiment: JNK3 AlphaScreen Assay (AID 530; active means well fitted curve in either direction with a large enough effect, not every such curve was filed as active;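 further: kinase came from lysate of stimulated human HepG2 cells; signal reports phosphorylation of biotinylated GST-cJun 1-79 at Ser73 with 10 µM ATP; on the % scale 0 is the no-effect control and ±100 the full control effect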)
Outline: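 HepG2 lysate (IL-1b/TNFa pre-activated) + biotin-GST-cJun 1-79 + anti-pSer73 cJun; cpd titration, 15 min RT; ATP 10 uM start; Tris pH 7.6, MgCl2, DTT, vanadate; beads in EDTA buffer; AlphaScreen.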

[5] = qHTS Assay for Lipid Storage Modulators (AID 1519; calls by dose curve); details: Drosophila S3 cells, BODIPY lipid droplet/cell ratio, laser cytometry, cells loaded with oleic acid
Outline: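 Cells seeded at 5,000 per well were treated with compounds over a concentration series and loaded with oleic acid (400 uM, as added). Lipid droplet fluorescence (488 nm excitation, 500-530 nm channel) was read by laser-scanning cytometry and normalized to 20 uM Triacsin C.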

[6] = target: DNA dC->dU-editing enzyme APOBEC-3G (Homo sapiens) (UniProt Q9HC16); experiment: qHTS for inhibitors of Vif-A3G interactions: Validation (AID 588379); further: 0% is about no effect
Chain of DNA dC->dU-editing enzyme APOBEC-3G (Homo sapiens) (Q9HC16 whole entry, looked up): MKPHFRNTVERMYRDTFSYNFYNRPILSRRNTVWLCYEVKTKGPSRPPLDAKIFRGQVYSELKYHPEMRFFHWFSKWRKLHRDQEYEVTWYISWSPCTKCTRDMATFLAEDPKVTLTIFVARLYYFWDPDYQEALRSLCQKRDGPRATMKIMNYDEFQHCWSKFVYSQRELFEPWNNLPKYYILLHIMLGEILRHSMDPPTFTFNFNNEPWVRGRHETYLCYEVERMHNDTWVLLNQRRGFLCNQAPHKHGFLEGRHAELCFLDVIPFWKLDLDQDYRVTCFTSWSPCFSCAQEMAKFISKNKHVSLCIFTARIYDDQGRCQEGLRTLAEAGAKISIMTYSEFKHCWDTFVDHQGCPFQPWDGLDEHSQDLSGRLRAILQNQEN
Outline: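 Yellow fluorescence (Ex 488, Em 500-530) of Vif-coexpressing HeLa A3G-eYFP cells, scanned by Acumen cytometer, reports blocked A3G degradation. Cells plated at 700/well overnight at 37 deg C before compound addition, then a further overnight compound incubation at 37 deg C.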

[7] = test system: Zika virus NS2B-NS3 protease; experiment: Primary screen GU AMC qHTS for Zika virus inhibitors (AID 1347154);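 further: 0% = no-inhibitor control and -100% = no-enzyme control; nearly all actives have a fitted effect of over 70% in size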
Outline: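 Unlinked Zika NS2B hydrophilic domain–NS3 protease complex at 25 nM in 10 mM Tris-HCl pH 8.0, 0.01% Tween 20, with an AMC peptide substrate. Fluorescence change (340/450 nm) over 15 min at room temperature, normalized to controls, fitted to 4-parameter Hill.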

[8] = target: 3',5'-cyclic-AMP phosphodiesterase 4B (Homo sapiens) (UniProt Q07343); experiment: qHTS Assay for Inhibitors of PDE-IV (AID 607; active means well fitted activation curve with a large enough effect in the main read-out, with a control signal flat, not every such curve was filed as active; further: % of control where 0% means no effect)
Chain of 3',5'-cyclic-AMP phosphodiesterase 4B (Homo sapiens) (Q07343 whole entry, looked up): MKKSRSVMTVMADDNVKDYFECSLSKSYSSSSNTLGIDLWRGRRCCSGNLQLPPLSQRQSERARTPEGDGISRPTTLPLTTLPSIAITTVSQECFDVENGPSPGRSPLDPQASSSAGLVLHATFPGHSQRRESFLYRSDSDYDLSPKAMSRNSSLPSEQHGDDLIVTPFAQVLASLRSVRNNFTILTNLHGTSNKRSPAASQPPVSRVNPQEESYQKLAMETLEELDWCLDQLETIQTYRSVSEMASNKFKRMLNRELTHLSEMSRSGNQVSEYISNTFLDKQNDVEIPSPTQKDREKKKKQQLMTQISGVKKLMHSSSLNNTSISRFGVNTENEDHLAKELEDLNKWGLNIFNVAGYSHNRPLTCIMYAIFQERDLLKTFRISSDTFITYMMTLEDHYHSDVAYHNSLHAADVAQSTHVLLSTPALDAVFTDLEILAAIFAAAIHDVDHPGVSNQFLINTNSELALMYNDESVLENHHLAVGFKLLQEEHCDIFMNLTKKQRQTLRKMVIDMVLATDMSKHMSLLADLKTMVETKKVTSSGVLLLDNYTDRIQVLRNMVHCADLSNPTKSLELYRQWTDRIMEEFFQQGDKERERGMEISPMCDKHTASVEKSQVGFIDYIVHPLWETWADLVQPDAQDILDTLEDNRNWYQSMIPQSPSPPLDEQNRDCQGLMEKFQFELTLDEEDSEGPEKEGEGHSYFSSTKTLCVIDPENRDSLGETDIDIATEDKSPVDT
Outline: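 ACTOne HEK293 cells carry a modified cAMP-gated CNG channel and express endogenous PDE4; plated 1000 cells/well, compounds up to 22.9 uM final. Membrane-potential dye fluorescence (ex 535/em 590) was read; parental cells received 10 uM forskolin + 100 uM RO 20-1724.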

[9] = target: Ubiquitin carboxyl-terminal hydrolase 1 (Homo sapiens) (UniProt O94782); experiment: Inhibitors of USP1/UAF1: Pilot qHTS (AID 504865);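 further: rhodamine fluorescence freed from ubiquitin-rhodamine substrate followed over time; top concentration of the series differs between compounds; on the % scale 0 is the no-effect control and ±100 the full control effect; nearly all actives have a fitted effect of over 35% in size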
Chain of Ubiquitin carboxyl-terminal hydrolase 1 (Homo sapiens) (O94782 whole entry, looked up): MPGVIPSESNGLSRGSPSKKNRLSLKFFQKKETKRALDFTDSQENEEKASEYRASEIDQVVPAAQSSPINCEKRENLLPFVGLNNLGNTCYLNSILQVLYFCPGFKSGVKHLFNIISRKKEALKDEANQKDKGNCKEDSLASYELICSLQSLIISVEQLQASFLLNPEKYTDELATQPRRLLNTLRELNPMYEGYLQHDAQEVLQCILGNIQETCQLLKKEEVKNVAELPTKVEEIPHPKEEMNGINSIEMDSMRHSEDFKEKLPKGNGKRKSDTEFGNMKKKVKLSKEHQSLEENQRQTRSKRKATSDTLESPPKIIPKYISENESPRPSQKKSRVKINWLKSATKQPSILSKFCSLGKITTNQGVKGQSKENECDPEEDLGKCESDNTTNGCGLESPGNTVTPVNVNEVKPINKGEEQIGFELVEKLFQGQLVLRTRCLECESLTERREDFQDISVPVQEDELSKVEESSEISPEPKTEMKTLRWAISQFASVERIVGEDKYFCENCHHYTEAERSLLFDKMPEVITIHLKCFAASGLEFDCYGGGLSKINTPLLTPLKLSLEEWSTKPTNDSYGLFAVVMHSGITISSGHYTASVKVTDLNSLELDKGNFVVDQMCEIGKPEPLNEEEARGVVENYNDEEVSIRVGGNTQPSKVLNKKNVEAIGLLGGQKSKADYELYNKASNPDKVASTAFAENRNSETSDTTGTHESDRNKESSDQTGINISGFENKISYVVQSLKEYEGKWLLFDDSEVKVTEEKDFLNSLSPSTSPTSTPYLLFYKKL
Outline: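 Enzyme-free wells gave the negative control, while test wells held 1nM USP1/UAF1 preincubated with compound for 15 min at room temperature. Ub-Rho at 150nM final started the reaction, and fluorescence at 480/540 nm was recorded kinetically.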

[10] = AP1 Signaling Pathway (AID 357; active means well fitted curve in either direction with a large enough effect, not every such curve was filed as active; further: on the % scale 0 is the no-effect control and ±100 the full control effect); details: ME-180 AP-1-bla reporter, EGF-induced, beta-lactamase ratio, 5 h
Outline: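 ME-180 cells with beta-lactamase reporter under AP-1 response element, stimulated with EC50 EGF; compounds tested in titration series, 5 h at 37 °C. CCF4 substrate added 2.5 h at room temperature; 460/530 nm emission ratio gave %activity and AC50.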

[11] = NFAT Signaling Pathway (AID 444; active means well fitted curve in either direction with a large enough effect, not every such curve was filed as active;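 further: carbachol stimulus at about its EC50 of 1 µM final; on the % scale 0 is the no-effect control and ±100 the full control effect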); details: Jurkat NFAT-bla M1, carbachol, beta-lactamase ratio, 5 h
Outline: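 Jurkat cells with NFAT-driven β-lactamase reporter and co-expressed M1 receptor, stimulated with carbachol (final 1 uM, ~EC50), compound titration, 5 h at 37 °C. CCF4 loaded 1 h at RT; 460/530 nm ratio gave %activity and AC50.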

[12] = Stat Signaling Pathway (AID 446; active means well fitted curve in either direction with a large enough effect, not every such curve was filed as active;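 further: ME-180 cervical cancer cells given 40 pM IL-6 alongside compound; SIE-controlled beta-lactamase reporter measured as 460/530 nm FRET emission ratio; on the % scale 0 is the no-effect control and ±100 the full control effect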); details: ME-180 (cervical carcinoma) SIE beta-lactamase reporter, IL-6 stimulated, 5 h
Outline: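 Compound effects on IL-6-induced STAT reporter activity were measured in ME-180 cells. After overnight culture, cells were co-treated with 40 pM IL-6 for 5 hrs before beta-lactamase substrate loading at room temperature.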

[13] = target: Guanine nucleotide-binding protein G(i) subunit alpha-1 (Homo sapiens) (UniProt P63096); experiment: qHTS Assay for Inhibitors of RGS12 GoLoco Motif Activity (Green Fluorophore) (AID 879);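 further: 0% = labeled peptide with Gαi1 and full inhibition = labeled peptide alone without protein; negative values mean loss of peptide binding seen as reduced polarization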
Chain of Guanine nucleotide-binding protein G(i) subunit alpha-1 (Homo sapiens) (P63096 whole entry, looked up): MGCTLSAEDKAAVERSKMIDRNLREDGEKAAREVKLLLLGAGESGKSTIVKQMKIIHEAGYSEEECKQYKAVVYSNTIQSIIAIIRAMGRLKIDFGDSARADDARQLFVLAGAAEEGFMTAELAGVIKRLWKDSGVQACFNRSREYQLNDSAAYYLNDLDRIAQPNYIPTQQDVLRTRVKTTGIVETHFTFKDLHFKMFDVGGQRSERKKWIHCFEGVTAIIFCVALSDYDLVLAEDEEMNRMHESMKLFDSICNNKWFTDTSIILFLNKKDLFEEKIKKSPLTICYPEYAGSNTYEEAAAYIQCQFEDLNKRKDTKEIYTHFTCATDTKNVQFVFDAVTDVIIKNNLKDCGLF
Outline: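 A drop in FITC polarization marked displacement of the FITC-tagged RGS12 GoLoco peptide (10 nM) from Gαi1 (50 nM). Compounds were incubated 10 min at room temperature in Tris pH 7.5 buffer containing 150 mM NaCl, 0.1 mM GDP and 0.05% NP40; unlabeled peptide titration served as control.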

[14] = target: Cytochrome P450 2C9 (Homo sapiens) (UniProt P11712); experiment: qHTS Assay for Inhibitors and Substrates of Cytochrome P450 2C9 (AID 883); further: on the % scale 0 is the no-effect control and ±100 the full control effect; nearly all actives have a fitted effect of over 60% in size
Chain of Cytochrome P450 2C9 (Homo sapiens) (P11712 whole entry, looked up): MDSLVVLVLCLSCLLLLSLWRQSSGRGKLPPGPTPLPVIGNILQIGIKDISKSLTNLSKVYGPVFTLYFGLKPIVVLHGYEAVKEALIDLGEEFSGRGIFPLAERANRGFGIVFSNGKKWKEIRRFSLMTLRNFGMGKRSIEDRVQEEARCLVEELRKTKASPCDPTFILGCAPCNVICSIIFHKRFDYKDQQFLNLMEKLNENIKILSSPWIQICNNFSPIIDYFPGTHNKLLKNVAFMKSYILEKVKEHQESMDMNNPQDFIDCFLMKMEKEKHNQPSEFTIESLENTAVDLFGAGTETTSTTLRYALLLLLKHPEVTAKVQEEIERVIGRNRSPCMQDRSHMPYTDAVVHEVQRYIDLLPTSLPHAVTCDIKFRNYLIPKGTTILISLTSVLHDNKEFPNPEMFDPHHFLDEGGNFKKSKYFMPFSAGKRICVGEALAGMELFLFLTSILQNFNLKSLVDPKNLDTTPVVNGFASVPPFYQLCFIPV
Outline: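 Human CYP2C9 (10nM) with Luciferin-H at 100uM (its KM) in 25mM KPO4; compound preincubated 10 min at 37C, then NADPH regeneration for 60 min at 37C. Luciferin read by luminescence after detection reagent; normalized to 57uM sulphaphenazole as full inhibition.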

[15] = target: Pyruvate kinase PKM (Homo sapiens) (UniProt P14618); experiment: qHTS Assay for Activators of Human Muscle Pyruvate Kinase (AID 954; active means well fitted curve in the direction sought with a large enough effect, not every such curve was filed as active;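 further: 0% = uninhibited enzyme and -100% = no enzyme or full thiadiazolimine inhibition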)
Chain of Pyruvate kinase PKM (Homo sapiens) (P14618 whole entry, looked up): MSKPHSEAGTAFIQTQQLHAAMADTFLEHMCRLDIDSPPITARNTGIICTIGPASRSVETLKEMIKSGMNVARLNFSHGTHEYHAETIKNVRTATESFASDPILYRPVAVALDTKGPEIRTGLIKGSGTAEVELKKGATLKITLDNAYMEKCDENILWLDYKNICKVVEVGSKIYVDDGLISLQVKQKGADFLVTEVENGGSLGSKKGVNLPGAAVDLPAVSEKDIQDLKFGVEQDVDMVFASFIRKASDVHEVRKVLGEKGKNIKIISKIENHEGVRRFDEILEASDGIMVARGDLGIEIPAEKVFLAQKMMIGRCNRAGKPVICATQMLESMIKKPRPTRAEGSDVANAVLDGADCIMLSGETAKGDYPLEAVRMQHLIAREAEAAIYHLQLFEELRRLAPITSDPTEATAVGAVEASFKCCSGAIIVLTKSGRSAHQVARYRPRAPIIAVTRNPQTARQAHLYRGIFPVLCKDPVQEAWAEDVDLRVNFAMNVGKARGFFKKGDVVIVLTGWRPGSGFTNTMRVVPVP
Outline: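 A coupled luminescent readout tracked ATP made from ADP by purified PKM2. Final conditions included 0.1 nM enzyme, PEP and ADP at 0.5 and 0.1 mM, pH 7.2 imidazole buffer with BSA, and a one-hour room-temperature reaction.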

[16] = target: alpha-glucosidase (Oryza sativa, rice) (UniProt Q653V4); experiment: Counterscreen for Glucocerebrosidase Inhibitors: qHTS Assay for Rice alpha-Glucosidase at pH 5.0 (AID 997);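 further: 0% = full activity with enzyme and -100% = basal without enzyme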
Outline: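 Endpoint fluorogenic assay at pH 5.0: compounds (0.7 nM to 77 uM) titrated against 4 nM rice enzyme and 400 uM 4-MU-alpha-glucoside for 20 min at room temperature; NaOH/glycine stop, read ex 365/em 440 nm, Hill-fitted AC50.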

[17] = measured here: cell count channel max response
[18] = measured here: lipid channel max response

## Cc1nc(N=Nc2cc(S(=O)(=O)O)ccc2S(=O)(=O)O)c(COP(=O)(O)O)c(C=O)c1O
[1]
  Potency: inactive
[2]
  Potency: > 46 µM (inactive)
[3]
  Potency: > 46 µM (inactive)
[4]
  Potency: inactive
[5]; at 57.5 µM (top of the series)
  activity change, negative = inhibition: -1.5% (inactive)
[5]; [17]
  max response: -2.46%
[5]; [18]
  max response: -2.68%
[6]
  Potency: inactive
[7]
  Potency: inactive

## c1ncc(CC2CCNCC2)[nH]1
[2]
  Potency: > 46 µM (inactive)
[3]
  Potency: > 46 µM (inactive)
[4]
  Potency: inactive
[8]
  Potency: inactive
[5]; at 57.5 µM (top of the series)
  activity change, negative = inhibition: 0.0288% (inactive)
[5]; [17]
  max response: -18.2%
[5]; [18]
  max response: -15.8%
[9]
  Potency: inactive
[6]
  Potency: inactive
[7]
  Potency: inactive

## CC(=O)Nc1ccc(OC[C@@H](O)CNC(C)C)cc1
[10]; at 17.2 µM (top of the series)
  activity change, negative = inhibition: 5.39% (inactive)
[1]
  Potency: inactive
[11]; at 17.2 µM (top of the series)
  activity change, negative = inhibition: -18.7% (inactive)
[12]; at 17.2 µM (top of the series)
  activity, negative = inhibition: 9.62% (inactive)
[2]
  Potency: > 20.6 µM (inactive) and > 46 µM (inactive)
[4]
  Potency: inactive
[8]
  Potency: inactive
[5]; at 25.7 µM (top of the series)
  activity change, negative = inhibition: -2.39% (inactive)
[5]; at 57.5 µM (top of the series)
  activity change, negative = inhibition: -10.4% (inactive)
[5]; [17]
  max response: -2.07% and -0.999%
[5]; [18]
  max response: -5.59% and -8.67%
[9]
  Potency: inactive
[6]
  Potency: inactive
[7]
  Potency: inactive

## CO[C@]1(C2=NCCN2)COc2ccccc2O1
[10]; at 38 µM (top of the series)
  activity change, negative = inhibition: -14% (inactive)
[1]
  Potency: inactive
[11]; at 38 µM (top of the series)
  activity change, negative = inhibition: -11% (inactive)
[12]; at 38 µM (top of the series)
  activity, negative = inhibition: 13.6% (inactive)
[2]
  Potency: > 46 µM (inactive)
[3]
  Potency: > 46 µM (inactive)
[4]
  Potency: inactive
[8]
  Potency: inactive
[13]
  outcome: inactive
[14]
  Potency: inactive
[15]
  outcome: inactive
[16]
  outcome: inactive
[5]; at 57.5 µM (top of the series)
  activity change, negative = inhibition: 1.12% (inactive)
[5]; [17]
  max response: 8.44%
[5]; [18]
  max response: 10.7%
[6]
  Potency: inactive
[7]
  Potency: inactive

## CS(=O)(=O)Nc1c(O)ccc2c1CCC[C@H]2C1=NCCN1
[1]
  Potency: inactive
[2]
  Potency: > 46 µM (inactive)
[3]
  Potency: > 46 µM (inactive)
[4]
  Potency: inactive
[8]
  Potency: inactive
[5]; at 57.5 µM (top of the series)
  activity change, negative = inhibition: -4.88% (inactive)
[5]; [17]
  max response: -12.4%
[5]; [18]
  max response: -17.3%
[9]
  Potency: inactive
[6]
  Potency: inactive
[7]
  Potency: inactive

## N[C@@H](Cn1cc(I)c(=O)n(Cc2ccc(C(=O)O)cc2)c1=O)C(=O)O
[1]
  Potency: 31.6 µM (active)
[2]
  Potency: > 46 µM (inactive)
[4]
  Potency: inactive
[5]; at 57.5 µM (top of the series)
  activity change, negative = inhibition: 2.45% (inactive)
[5]; [17]
  max response: 4.58%
[5]; [18]
  max response: 1.43%
[9]
  Potency: inactive
[6]
  Potency: inactive
[7]
  Potency: inactive

## CC(=O)N[C@@H](C(=O)O)C(C)(C)SN=O
[10]; at 38 µM (top of the series)
  activity change, negative = inhibition: -1.8% (inactive)
[1]
  Potency: inactive
[11]; at 38 µM (top of the series)
  activity change, negative = inhibition: 9.84% (inactive)
[12]; at 38 µM (top of the series)
  activity, negative = inhibition: 2.94% (inactive)
[2]
  Potency: > 46 µM (inactive)
[3]
  Potency: > 46 µM (inactive)
[4]
  Potency: inactive
[8]
  Potency: inactive
[13]
  outcome: inactive
[15]
  outcome: inactive
[16]
  outcome: inactive
[5]; at 57.5 µM (top of the series)
  activity change, negative = inhibition: 9.07% (inactive)
[5]; [17]
  max response: 15.4%
[5]; [18]
  max response: 28.4%
[6]
  Potency: inactive
[7]
  Potency: inactive
